# Screening data (PubChem BioAssay)
# This is one part of a sample in which hits are shown more often than they occur.
# Pf Dd2 growth: Plasmodium falciparum Dd2 growth inhibition | P. falciparum Dd2 growth, SYBR Green, 72 h | Potency, µM (titrated, usually from 28.9 µM), for the others: at the highest dose activity, negative = inhibition, usual class: inhibitors | 4.3% of 120,000 active; active = well fitted inhibition curve with a large enough effect;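 note: plate controls were DMSO vehicle for no effect and reference drug for full effect; nearly all actives have a fitted effect of over 65% in size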
#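 Infected erythrocytes (Dd2, 0.3% parasitemia, 2.5% hematocrit final) are added to compound in RPMI-1640/Albumax II medium, grown 72 h at 37C in low oxygen, then lysed with saponin/Triton-X containing SYBR Green and read by fluorescence.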
# * = called active by the depositor; i = inactive; [ ] = remark or other dose. Potency is the fitted concentration of half-maximal effect.
SMILES,Pf Dd2 growth
Cc1ccc(C)c(NC(=O)Cn2ccn3nc(-c4ccc(F)cc4)c(CO)c3c2=O)c1,11%
COCC(=O)N1CCC2(CC1)OC(=O)N(Cc1cccc(OC)c1)C2(C)c1cccnc1 (configuration not stated),-10%[44.1 µM]
Cc1noc(C)c1[S+](=O)([O-])N1CCn2cc(C(=O)NCc3ccc(Cl)nc3)nc2C1,-11%
CCOC(=O)c1c(-c2ccc(OC)c(OC)c2)csc1NC(=O)c1ccc(F)cc1,6%
CN1CCC(Cc2ccc(C(=O)NCC3CCCCC3)cc2)CC1,-12%
COC(=O)c1cc2n(n1)CCN(C(=O)C(C)Oc1ccccc1)C2 (configuration not stated),-1%
COc1ccccc1CC(=O)N1CCC2(CC1)NC(=O)N(c1ccccc1)N2,-1%
Cc1ccc(-c2nnc(C3CN(C(=O)c4cccnc4C)CC34CCOCC4)o2)cc1 (configuration not stated),-14%
CO[C@H]1[C@H](NC(=O)c2cc(C)oc2C)c2ccccc2C12CCNCC2,-3%
C=CCNC(=O)c1cnn2c1CN([S+](=O)([O-])c1cccc(OC)c1)CC2,-19%
Cc1ccc(CNC(=O)CC2CCOCC2)cc1,58%
O=C(c1ccsc1)N1CCCn2cc(-c3ccccc3)nc21,i
Cn1nccc1C(O)c1cc2n(n1)CCN(Cc1nc(C3CC3)no1)C2 (configuration not stated),4%
COC1CCN(C(=O)c2cnc3c(c2)N(Cc2ccccc2)CCC3)CC1,-9%[44.1 µM]
O=C(c1cc2ccc3cccnc3c2[nH]1)N1CCN(c2ccc(Cl)cc2)CC1,-22%
C[S+](=O)([O-])c1ccc(-c2nc(C(=O)N3CCCC3)n3ccncc23)cc1,13µM*
COCC1CN(C(=O)CCc2cccc(OC)c2)CC12CCNCC2 (configuration not stated),33%
Cc1oc(C(O)c2ccccc2)nc1C(=O)Nc1ccc2c(c1)NC(=O)CO2 (configuration not stated),10µM*
CN1C(=O)CC(C(=O)O)C12CCN(C(=O)Nc1cccc(F)c1)CC2 (configuration not stated),3%
CCN1CC2(CCN(C(=O)C3CCCCN3Cc3ccccc3)CC2)OC1=O (configuration not stated),-4%
O=C(Cn1ccn2nc(-c3ccc(F)cc3)c(CO)c2c1=O)N1CCC(Cc2ccccc2)CC1,i
CC(Sc1nc(=O)cc(N)n1CCc1ccccc1)C(=O)Nc1ccccc1C#N (configuration not stated),11µM*
CCCN1CCC2(CCN(C(=O)Nc3ccc(Cl)cc3)CC2)Oc2ccccc21,-14%
Cc1ccc(S(=O)(=O)N2CCCC(CCC(=O)NCc3ccccn3)C2)cc1 (configuration not stated),-13%
CSc1ccc(/C=C/c2nc3ccccc3c(=O)n2-c2cccc(Cl)c2C)cc1,i
SMILES,Pf Dd2 growth
O=C(O)C[C@@H]1CCN(C(=O)c2cccs2)C[C@@H]1CCN1CCN(c2ccc(F)cc2)CC1,-5%
CSc1ccccc1C(=O)N1CCOC(Cc2cccc(F)c2)C1 (configuration not stated),-8%
O=C(C1CCN(c2cn[nH]c(=O)c2)C1)N1CCCC1 (configuration not stated),4%
NC(=O)[C@@H](Cc1c[nH]c2ccccc12)NC(=O)[C@@H]1CN(C(=O)Nc2ccccc2)CCN1C(=O)C1CCCCC1,i
COC(=O)c1ccccc1NC(=O)c1sc2nc(C)cc(C)c2c1NC(=O)c1ccccc1OC,33%
Cc1noc(C)c1CCC(=O)N1CC[C@@H](NC(=O)c2cnccn2)[C@H](O)C1,-11%
COC(=O)CNC(=O)c1nc(-c2ccc(Cl)cc2Cl)c2ccccn12,21%
COc1ccc(C2Cn3cnc(C(=O)N4CCC(C(=O)NCC(C)C)CC4)c3CO2)cc1 (configuration not stated),i
COc1ccc(C(=O)NC2CCN(C(=O)N3CC4CC(C3)[C@H]3CCCC(=O)N3C4)CC2)c(OC)n1 (some centres not stated),5µM*
CCOc1ccccc1CNC(=O)C(C)C1CCOCC1 (configuration not stated),35%
Cc1ccc(CNC(=O)c2c(Nc3ccccc3C)sc(C(=O)c3ccc(F)cc3)c2N)cc1,-17%
COc1ccc(-c2nc(C3CC3)nc3c2CCN(C(=O)c2ccc4c(c2)OCO4)CC3)cc1,11µM*
C[C@@H](NC(=O)C1=C[C@@H](NS(=O)(=O)c2cccs2)[C@@H](O)[C@H](O)C1)C(N)=O,0%[44.1 µM]
COc1ccccc1NC(=O)CSC1=Nc2ccccc2C2=NC(CC(=O)NCc3ccccc3)C(=O)N12 (configuration not stated),97%
CCN(CC)CC(=O)N1CCC(C(=O)Nc2ccc(-c3nc4ccccc4o3)cc2)CC1,10µM*
Cc1cccc(CN2C[C@@H]3[C@H](C2)N(CC(C)C)C(=O)C(C)(C)[S+]3(=O)[O-])c1,-12%[44.1 µM]
CN1CCCCC(CC(=O)Nc2ccc(N3CCOCC3)cc2)C1=O (configuration not stated),16%
COc1ccc(NC(=O)c2ccco2)cc1NC(=O)COc1ccc(C)cc1C,2.8µM*
CCn1c(C)c(C)c2cc(C(=O)NCCCN3CCCCC3)ccc21,i
COc1ccc(NC(=O)c2cccn2-c2nnc(N3CCCCC3)s2)cc1Cl,6%
Cc1nc(C)c(C(=O)NCC(=O)N2CCCCCCNC(=O)CC2c2ccccc2)s1 (configuration not stated),-1%
COc1ccc(C(=O)N2CC(=O)Nc3ccc(Br)cc3C2c2ccc(F)cc2)cc1OC (configuration not stated),-24%
Cc1ccc(C(=O)N2CCC(N3CCCCCC3=O)CC2)cc1,-9%[44.1 µM]
CCCc1ccc(C(=O)N2CCC3(CCCN(C)C3=O)C2)cc1 (configuration not stated),-4%
Cc1cccc(NC(=O)c2ccc(Cn3nc(N4CCN(c5ccccc5)CC4)ccc3=O)o2)c1C,11µM*
SMILES,Pf Dd2 growth
Cc1nn2c(c1-c1ccccc1Oc1ccccc1)N(C(=O)c1ccc(F)cc1)CCC2,i
CN(CCn1ccnc1-c1ccc(CO)o1)S(C)(=O)=O,4%
CC1(C(=O)N2CCCC2C(=O)Nc2ccccc2Oc2cccnc2)CC1 (configuration not stated),-15%
CC1=C[C@@H](CN2CCC(C(N)=O)CC2)[C@H](C(C)C)C[C@H]1Cc1nnc(C)o1,i
COCCc1nn2c(=O)cc(COC(=O)C(c3ccccc3)c3ccccc3)nc2s1,1.3µM*
CC(C)CN1C(=O)c2cccn2CC1C(=O)NCc1cccc(C(F)(F)F)c1 (configuration not stated),i
CCN(CC)C(=O)C1N(C(C)C)C(=O)C12CCCC2 (configuration not stated),16%
O=C(Nc1ccc(F)cc1)c1csc2c1CCCCC2,-7%
Cc1cc(CN2CCCC23CCN(c2nc4ccccc4o2)CC3)on1,-16%
O=C(Nc1ccc(F)c(Cl)c1)N1CCC2(CC1)Oc1ccccc1C(=O)N2Cc1ccccc1F,3%
Cc1ccc(NC(=O)NCC2CCN(Cc3cccc(Cl)c3)CC2)cc1Cl,10µM*
COc1cc(F)c(CN2CC[C@@](O)(C3CC3)[C@H](C)C2)cc1OC,i
COc1ccccc1-c1cc(C(=O)N2CCCC2)nn2cccc12,0%
COc1ccccc1C(=O)N1CCC2(CC1)CN(c1ncccn1)CC2CO (configuration not stated),-6%
